This is a sample that favours compounds with a hit; in the whole collection about 3.3% have one here.
Cl transport mod: modulators of human KCC2 chloride dependent transport. Q9H2X9. KCC2 cells, thallium flux FluoZin-2 fluorescence. B-score of Tl+ flux slope (higher = more flux/activation; lower = inhibition) at 10 µM. hit rate 2.2% among 190,000. AID 1456;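 active = thallium flux slope and its plate-corrected score both differing from the plate sample mean at a set confidence after two filtering rounds, in either direction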;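 also: slope of fluorescence scaled to starting intensity during 10 to 20 s after thallium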
Cardio protect: protects H9c2 cardiomyocytes from peroxide injury; hit rate 0.63% among 360,000; AID 588492; protection from H2O2 cell death, % at 20 µM; H2O2 injury protection, ATPLite, 2 h;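 active = compounds giving at least 50% protection of heart cells from peroxide-induced death in the single-dose screen, raw or plate-pattern-corrected value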;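 also: 0% = DMSO wells with peroxide and 100% = DMSO wells without peroxide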
Calb FLC: affects C. albicans growth with fluconazole; C. albicans CaCi-2 (fluconazole-resistant clinical isolate) + fluconazole, Alamar Blue growth, 48 h; growth inhibition, % (no concentration beside the values); hit rate 0.57% among 300,000;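 active = growth inhibition above about 58% in most replicates, limit read from the data, passing the limit was not always enough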;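 also: all wells also contain fluconazole at 8 µg/ml as a sub-toxic cotreatment; 0% = median of DMSO wells and 100% = median of geldanamycin control wells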
PHOSPHO1 inh: PHOSPHO1 (human) inhibition. recombinant PHOSPHO1, absorbance phosphatase assay. inhibition, % at 13.3 µM. hit rate 1.1% among 290,000; in the data active = inhibition above about 60%
Target sequence (Q8TCT1 whole entry, looked up): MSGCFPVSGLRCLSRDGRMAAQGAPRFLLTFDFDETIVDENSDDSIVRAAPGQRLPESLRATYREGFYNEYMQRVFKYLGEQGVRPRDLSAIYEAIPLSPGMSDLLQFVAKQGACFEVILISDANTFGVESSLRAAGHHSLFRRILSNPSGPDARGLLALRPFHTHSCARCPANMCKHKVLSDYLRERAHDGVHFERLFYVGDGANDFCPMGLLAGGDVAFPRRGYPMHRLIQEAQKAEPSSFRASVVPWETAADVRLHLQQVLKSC
Efflux pump inh: inhibitors of Candida antifungal efflux pumps expressed in yeast; inhibition, % at 10 µM; S. cerevisiae Candida pump triplex, Nile Red efflux; hit rate 0.44% among 330,000;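 active = plate passing quality check with inhibition over a set limit, or well fluorescence over plate mean plus 4 SD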;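 also: Nile Red retained in pooled yeast measured as flow cytometry median fluorescence; 0% = buffer negative control and 100% = Enniatin B positive control; higher means more Nile Red kept so more efflux inhibition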
Cmpd fluor yeast: compound fluorescence in yeast efflux pump counter-screen | shares compounds with Efflux pump inh | S. cerevisiae AD/pABC3, flow cytometry | hit rate 4% among 1,700 | fluorescence ratio to DMSO, % at 10 µM;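 active = fluorescence ratio to DMSO above its plate's cutoff, the plate mean ratio plus 5 SD, cut at about 210% in these data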;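 also: unstained yeast with no Nile Red so the signal is compound autofluorescence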
Mdr1 pump inh: Candida Mdr1 efflux pump inhibition; inhibition, % at 10 µM; hit rate 1% among 1,700; shares compounds with Efflux pump inh; S. cerevisiae AD/CaMDR1, Nile Red efflux, flow cytometry; in the data active = inhibition above about 26%;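 also: 0% = DMSO vehicle and 100% = reference inhibitor; higher means more Nile Red retained so more efflux inhibition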
Cdr2 pump inh: inhibitors of Candida albicans Cdr2 efflux pump. AID 588520. shares compounds with Efflux pump inh. S. cerevisiae AD/CaCDR2, Nile Red retention, flow cytometry. Nile Red retention ratio vs DMSO, % at 10 µM. hit rate 4% among 1,700; in the data active = Nile Red retention ratio vs DMSO above about 190%;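 also: higher ratio means more blocking of Cdr2 efflux of the dye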
CaCdr1 efflux inh: blocks the Candida albicans Cdr1 efflux pump in yeast. shares compounds with Efflux pump inh. S. cerevisiae AD/CaCDR1, Nile Red efflux, flow cytometry. inhibition, % at 10 µM. hit rate 1% among 1,700;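 active = inhibition above the screen-wide mean plus twice its standard deviation, cut at about 32% in these data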
* hit, by the source's call; i = inactive; · = no result shown.

SMILES	Cl transport mod	Cardio protect	Calb FLC	PHOSPHO1 inh	Efflux pump inh	Cmpd fluor yeast	Mdr1 pump inh	Cdr2 pump inh	CaCdr1 efflux inh
COc1ccc(-c2nc(NC(=O)C3=NN(c4cccc(C)c4)C(=O)CC3)sc2C)cc1	0.056	0	-19	9	0	·	·	·	·
COc1ccc(C=NNC(=O)NN=Cc2ccc(OC)c(OC)c2)cc1OC	·	-15	·	·	·	·	·	·	·
CC(C)C(NS(=O)(=O)c1ccccc1)C(=O)N1CCN(C(=O)c2ccco2)CC1 (centres undefined)	·	-1	6	-2	0	·	·	·	·
O=C(NCc1ccc(F)cc1)c1noc2c1CCCC2	·	1	34	-7	0.9*	83	0	95	0
CC(=O)c1cccc(NC(=S)NC(=O)Cc2ccc(Cl)cc2)c1	·	-4	4	35	0	·	·	·	·
COc1cc(/C=C/C(=O)c2ccc([N+](=O)[O-])o2)ccc1O	·	-10	-3	·	0.8*	188	0	161	0
CCCOc1ccc(-c2nc(N3CCN(C)CC3)c3ccccc3n2)cc1	·	-15	-24	25	1.0*	102	0	97	0
CCCc1nnc(NC(=O)COc2ccc3c(c2)OCO3)s1	·	1	5	23	93*	99	0	109	0
Cc1oc(-c2ccccc2Cl)nc1CS(=O)(=O)CC(=O)NC1CCCC1	·	2	0	7	0	·	·	·	·
COc1ccc(CCNC(=O)COC(=O)Cn2cnc3c2c(=O)n(C)c(=O)n3C)cc1	·	6	·	·	0	·	·	·	·
CCOC(=O)c1ccccc1NC(=O)CSc1ccc(-c2cccnc2)nn1	-1.7	14	-4	6	1.5*	87	0	91	0
COc1ccccc1NC(=O)COC(=O)c1cc([N+](=O)[O-])ccc1N1CCCC1	·	11	·	·	0.9*	100	0	97	0
NC(=O)C1CCN(c2nc(-c3ccccc3F)cs2)CC1	·	-15	·	·	7.5*	100	0	103	0
Cc1ccc(/C=C\c2nccc3c2[nH]c2ccccc23)cc1	1.6	-22	4	45	1.2*	108	0	106	0
CCCCN1C(N)=NC[C@@H]1Cc1ccc(O)cc1	-0.4	-10	9	35	0	98	0	105	0
Cc1nc2ccccc2c(=O)n1/N=C/c1ccccc1O	-0.56	2	3	20	0	·	·	·	·
O=C(Nc1ccccc1Cl)c1cc(S(=O)(=O)N2CCCCC2)ccc1N1CCOCC1	·	-2	-22	22	1.2*	98	0	104	0
COc1cc2c(cc1OC)CN(c1nc(CN3CCOCC3)nc3sc4c(c13)CCC(C)C4)CC2 (centres undefined)	0.71	18	21	-10	98*	100	6	112	82*
CSCCC(NC(=O)c1ccccc1Cl)C(=O)Nc1cccc(S(=O)(=O)N2CCCC2)c1 (centres undefined)	·	1	3	·	0	·	·	·	·
Cc1ccc(C(=O)NCC(=O)Nc2ccc(S(=O)(=O)Nc3cc(C)nc(C)n3)cc2)cc1	·	4	·	·	0	·	·	·	·
O=C(CCC(=O)N1CCN(c2ccc(Cl)c(Cl)c2)CC1)c1ccccc1	·	-15	-8	32	0	·	·	·	·
COc1ccc(CCN2CCCn3c2nc2c3c(=O)n(CC(C)C)c(=O)n2C)cc1OC	·	15	-6	-12	0	·	·	·	·
COc1cc(NC(=O)c2cc(-c3ccccc3)nc3c2cnn3C(C)C)cc(OC)c1OC	·	6	·	·	1.0*	100	0	99	0
CC(C)C(=O)N1CCC2(CC1)Oc1ccc(F)cc1C(=O)C21CC(c2ccc(Cl)cc2)=NO1 (centres undefined)	-1.7	-5	31	22	36*	99	2	114	0
O=C(Nc1ccccc1-c1nnc(SCc2ccc(Cl)cc2)o1)c1ccccc1	·	5	10	10	0.5*	100	0	118	0
O=C(Cc1ccccc1)NN1C(=O)/C(=C/c2ccc(C(=O)O)cc2)SC1=S	0.38	2	-6	47	0	98	0	92	0

Bioassay records: PubChem, several laboratories
